Source: PubChem BioAssay
TWEAK Fn14 block: inhibitors of TWEAK-Fn14 interaction signaling | TWEAK-stimulated Fn14 reporter cells, luciferase luminescence, 8 h | inhibition, % at 10 µM | hit rate 2% among 360,000; in the data active = inhibition above about 50%
KKLEB tox: reduces viability of KKLEB cystic fibrosis airway cells. KKLEB CF airway cells viability, ATPlite luminescence, overnight; hits give low values; cells stimulated with P. aeruginosa culture filtrate. activity change (cytotoxicity), % at 5 µM. hit rate 0.36% among 360,000;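 active = corrected activity change at or below -50% at 5 µM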
Peg3 promoter: Peg3 promoter activity inhibition. HeLa PEG-Prom luciferase reporter, luminescence, overnight. inhibition, % at 20 µM. hit rate 1.7% among 360,000;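 active = inhibition of at least 50% at 20 µM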
CF NFkB inh: blocks PAF-induced NF-kB reporter in cystic fibrosis cells | KKLEB NF-kB-GFP reporter, GFP fluorescence overnight | hit rate 0.86% among 360,000 | inhibition, % at 5 µM;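 active = at least 50% inhibition at 5 µM, scaled per plate between neutral and stimulator controls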;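 note: PAF is a Pseudomonas aeruginosa culture filtrate used as stimulus; plate controls were PAF-stimulated DMSO wells for no effect and unstimulated DMSO wells for full effect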
TROY signal inh: inhibitors of TROY-dependent NF-kB signaling. Q293 LMP1-TROYcd NF-kB luciferase reporter, 4 h. inhibition, % at 10 µM. hit rate 0.98% among 360,000. AID 1347056;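 active = compounds whose plate-normalised and pattern-corrected inhibition of the luciferase reporter signal at the single screening dose is 50% or more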
HIF-2a inh: blocks HIF-2a reporter activity; inhibition, % at 18.8 µM; hit rate 0.72% among 360,000; 786-0 RCC cells HIF-2a reporter, luciferase luminescence, overnight;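 active = inhibition of the luminescence signal of 40% or more relative to plate controls, in a single-dose primary screen at 18.75 µM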
* marks the source's active call; other numbers are inactive results; · = no result given. Most compounds without a hit are left out; they make up all but 4% or so of the library.

SMILES | TWEAK Fn14 block | KKLEB tox | Peg3 promoter | CF NFkB inh | TROY signal inh | HIF-2a inh
CC(=O)c1ccc(NC(=O)CN2CCN(CC(=O)Nc3ccc(C(C)=O)cc3)CC2)cc1 | -19 | 5 | 14 | -18 | -5 | -1
COCCCNC(=O)/C(C#N)=C/c1cccc(NC(=O)c2ccccc2Cl)c1 | 13 | -21 | 6 | 24 | 4 | 21
CC(/C=C1\SC(=S)N(NC(=O)c2ccc(C)cc2)C1=O)=C\c1ccccc1 | -2 | -7 | -4 | -14 | -18 | -6
CCCN(CCO)C1CCN(CCc2ccccc2)CC1 | 5 | -14 | -2 | -5 | 12 | 1
O=C(CCN1C(=O)/C(=C\c2ccccc2F)SC1=S)N1CCCCC1 | 16 | 0 | 104* | 96* | -13 | 8
CCS(=O)(=O)N1CCN(c2ccnc3cc(Cl)ccc23)CC1 | 5 | 6 | 18 | -2 | -1 | 19
Cn1c(SCC(=O)Nc2cccnc2)nnc1-c1ccccc1F | -12 | 1 | 14 | 16 | 19 | 4
COc1ccc(N(C)S(=O)(=O)c2cccc(C(=O)Nc3nc4ccccc4[nH]3)c2)cc1 | 27 | 1 | 13 | -8 | 29 | -42
O=C(N/N=C/c1ccccc1)c1n[nH]c2c1CCCC2 | 54* | -32 | -1 | -2 | 10 | -112
CCOC(=O)/C=C/C(=O)Nc1ccc(S(=O)(=O)N(C)c2ccccc2)cc1 | 48 | -30 | 59* | 15 | 26 | 19
CCN(CC(=O)Nc1ccc(NC(C)=O)cc1)C(=O)CCN1C(=O)C2CC=CCC2C1=O (centres undefined) | -1 | 3 | -3 | 13 | -29 | 7
CN1CCN(C(=O)c2ccccc2N(Cc2ccccc2)S(C)(=O)=O)CC1 | 72* | 1 | 3 | 0 | 7 | 15
C[C@H](CO)N1C[C@H](C)[C@@H](CN(C)Cc2ccc(-c3ccccc3)cc2)Oc2c(NC(=O)Nc3ccc4c(c3)OCO4)cccc2C1=O | 22 | -2 | 94* | 6 | 16 | -46
Cc1onc(-c2ccccc2Cl)c1C(=O)Nc1ccc(-c2nnc3n2CCCCC3)cc1 | 99* | 1 | 11 | 15 | -2 | 13
Cc1cccc(N2CC(C(=O)Nc3ccc4c(c3)OCCO4)CC2=O)c1C (centres undefined) | 63* | 9 | 39 | -8 | 34 | 27
NC(=O)c1ccc(NC(=O)CCc2nc3ccccc3s2)cc1 | -11 | -5 | -15 | -27 | -6 | -56
O=C(Nn1cnnc1)c1ccncc1 | -1 | -14 | -4 | 5 | -4 | 15
Fc1ccc(NC(=S)NNc2ncc(C(F)(F)F)cc2Cl)c(F)c1 | 29 | -8 | 38 | 40 | 61* | 34
COc1ccc(-c2nc3cc(C)c(Br)c(C)n3c2Cc2ccsc2)cc1OC | -6 | · | · | · | -20 | -22
Cc1cc2[nH]c3ccccc3c2c(C)n1 | 31 | 1 | 33 | -48 | 13 | 14
COCC(=O)N1CCC(Oc2ccc(C(=O)NCCc3ncccc3C)cc2)CC1 | 3 | 31 | 22 | 0 | 24 | -6
CC(=O)c1ccc(OCCCC(=O)N2CCN(S(=O)(=O)c3ccc(C)cc3C)CC2)cc1 | -5 | 16 | -2 | -28 | -12 | 3
Cc1nnc(SCc2nnc(-c3cccs3)o2)n1Cc1ccccc1 | 7 | 1 | 4 | -2 | 12 | 12
NC(Cc1ccc(F)cc1)c1csc(Nc2ccc(C(=O)c3ccccc3)cc2)n1 (centres undefined) | 33 | -38 | 91* | 41 | 36 | -7
CC(C)(C)C1CCc2c(sc(NC(=O)C3CC=CCC3C(=O)O)c2C#N)C1 (centres undefined) | 27 | 10 | 3 | 24 | 56* | -11
SMILES | TWEAK Fn14 block | KKLEB tox | Peg3 promoter | CF NFkB inh | TROY signal inh | HIF-2a inh
Cc1cc(C)c(OCCCCNCc2ccccc2)c(Cl)c1 | -70 | -6 | 53* | 6 | 0 | 20
Oc1cccc2ccc(/C=C/c3ccccc3Br)nc12 | 56* | -14 | -161 | -6 | 55* | -276
O=C1CN(C(=O)CNC(=O)c2ccc(Cl)cc2Cl)CCN1 | 18 | 2 | 5 | -5 | 13 | 9
OCCC1CN(CC2CC2)CCN1Cc1ccc(F)c(F)c1 (centres undefined) | 14 | 16 | -2 | -28 | -6 | 12
CCOc1c(Br)cc(CNc2ccc(N3CCOCC3)cc2)cc1OC | -1 | -2 | -8 | -1 | 35 | -19
CCOc1ccc(NC(=O)CCCc2cc(-c3ccc(OCC)cc3)on2)cc1 | -20 | -15 | -11 | -11 | -6 | 4
Cc1ccccc1Nc1n[nH]c(=S)s1 | -10 | 5 | -12 | 17 | -6 | -40
CCN(CC)CCOc1ccc(/C(=C(\Cl)c2ccccc2)c2ccccc2)cc1 | -28 | 32 | 81* | 39 | 4 | 10
Cc1ccc(C(=O)Nc2ccc3ccccc3c2)cc1 | 87* | -44 | 3 | -26 | 54* | -121
COc1ccc(O)c(-c2c(-c3ccc(Cl)cc3)n[nH]c2C)c1 | 20 | -4 | 8 | 10 | 7 | 20
Cc1ccc(NC(=O)CNC(=O)c2ccco2)cc1 | 0 | -1 | -121 | -5 | -31 | -120
NC(=S)N=Nc1c(O)n(CCCl)c2ccc(Br)cc12 | -35 | -7 | 21 | 11 | 20 | 11
O=C(NCCC1CCCCN1S(=O)(=O)c1ccccc1)C(=O)NCc1cccnc1 (centres undefined) | 9 | 12 | 4 | -27 | 14 | 8
COc1cc2c(cc1OC)CN(c1ccc(C(F)(F)F)cn1)CC2 | 51* | -4 | -87 | -13 | -10 | -204
CC(C)C[C@@H](CN1CCCC1CN1C(=S)NC[C@@H]1Cc1ccccc1)N1C[C@H](Cc2ccc(O)cc2)N(CC2CCCCC2)C1=S (some centres undefined) | 12 | · | · | · | 12 | 1
O=C(N/N=C/c1cc([N+](=O)[O-])ccc1O)NC12CC3CC(CC(C3)C1)C2 | 93* | -10 | -38 | 4 | 85* | 28
COc1ccc(-c2cn[nH]c2N)c(OC)c1 | 27 | -20 | 11 | 64* | 14 | 9
COc1cccc(CNc2ncnc3cc(OC)c(OC)cc23)c1 | 5 | 1 | 21 | 8 | 9 | 22
Cc1cccc(C(C)C)c1NC(=O)COC(=O)CCN1C(=O)C2CC=CCC2C1=O (centres undefined) | -2 | 1 | 6 | -10 | 5 | 11
CCCCN(CCCC)C(=S)N/N=C/c1c(C)[nH]n(-c2ccccc2)c1=O | -2 | -7 | 72* | -15 | -8 | 1
COc1ccc(C(=O)N2CCNC(=O)C2CC(=O)Nc2ccc(C)cc2)cc1 (centres undefined) | 55* | 1 | 10 | 13 | -6 | 20
Cc1nc2ccc(NC(=O)c3ccc(Cl)c(S(=O)(=O)N(C)c4ccccc4)c3)cc2s1 | 96* | 16 | 30 | -12 | 56* | 26
